The supplement of paper PMC7695840
Counter-ions that a name gives are not always drawn.

Tested on: Staphylococcus aureus MW2 delta-mecA (mecA-)
Test: normalized GFP fluorescence (growth of mecA- strain) (fraction of control range); higher = more growth of mecA- strain
Settings: compound concentration: 150 uM; cefoxitin: subinhibitory; fluorescent label: GFP
Summary of the method: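 Compound at 150 μM (1.5% DMSO) in 1536-well plates received 5 µL/well of pre-induced S. aureus MW2 cells mixed 1:1, gene-carrying with DsRed and gene-deleted with GFP, in LB with a daily-set subinhibitory antibiotic dose, single replicate. After 20 h unshaken at 37 °C, 90% humidity, DsRed (540/590) and GFP (485/520) were measured and scaled per plate between single-strain control medians. Plates with high untreated ratios and rows with DsRed/GFP >10 were excluded.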

Question: `CCc1cc(C(N)=S)ccn1` was tested. Which “normalized GFP fluorescence” value did it give?
Answer: 0.386

Question: How did the “normalized GFP fluorescence” value turn out when `C#CCN[C@@H]1CCc2ccccc21` was run?
Answer: 0.911

Question: Which “normalized GFP fluorescence” value does the source give for `CC(C)(C)NC[C@H](O)COc1ccccc1C1CCCC1` here?
Answer: 0.435

Question: With `COc1ccc2c(c1OC)C(=O)O[C@@H]2[C@H]1c2c(cc3c(c2OC)OCO3)CCN1C` as the molecule, how does the “normalized GFP fluorescence” value read?
Answer: 0.473

Question: Which “normalized GFP fluorescence” value does the source give for `CCCc1nc(C(C)(C)O)c(C(=O)OCc2oc(=O)oc2C)n1Cc1ccc(-c2ccccc2-c2nnn[nH]2)cc1` here?
Answer: 0.0265

Question: With `O=C1CN2Cc3c(ccc(Cl)c3Cl)N=C2N1` as the molecule, how does the “normalized GFP fluorescence” value read?
Answer: 0.237

Question: For `COc1cc2nccc(Oc3ccc(NC(=O)NC4CC4)c(Cl)c3)c2cc1C(N)=O` [E7080 (Lenvatinib)], which “normalized GFP fluorescence” value is on record?
Answer: 0.528

Question: Which “normalized GFP fluorescence” value does the source give for `O=C(c1ccccc1)c1ccc2n1CCC2C(=O)O` (centres undefined) here?
Answer: 0.247

Question: How did the “normalized GFP fluorescence” value turn out when `Cc1nnc(C(=O)NC(C)(C)c2nc(C(=O)NCc3ccc(F)cc3)c(O)c(=O)n2C)o1` [Raltegravir (MK-0518)] was run?
Answer: 0.051

Question: With `COc1ccc2c(c1)C(=O)N(CCc1ccc(S(=O)(=O)NC(=O)NC3CCCCC3)cc1)C(=O)C2(C)C` [Gliquidone] as the molecule, how does the “normalized GFP fluorescence” value read?
Answer: 0.017

Question: For `NCCc1c[nH]cn1`, which “normalized GFP fluorescence” value is on record?
Answer: 0.621

Question: How did the “normalized GFP fluorescence” value turn out when `NS(=O)(=O)c1cc2c(cc1Cl)N=CNS2(=O)=O` was run?
Answer: 0.373

Question: How did the “normalized GFP fluorescence” value turn out when `COc1ccc(CN(CCN(C)C)c2ncccn2)cc1` was run?
Answer: 0.471

Question: For `Cc1cccc(C)c1NC(=O)C(C)N` (centres undefined), which “normalized GFP fluorescence” value is on record?
Answer: 0.842

Question: With `CC(Oc1c(Cl)cccc1Cl)C1=NCCN1` (centres undefined) as the molecule, how does the “normalized GFP fluorescence” value read?
Answer: 0.693

Question: For `NS(=O)(=O)Cc1noc2ccccc12` [Zonisamide], which “normalized GFP fluorescence” value is on record?
Answer: 0.595

Question: For `NS(=O)(=O)c1cc2c(cc1C(F)(F)F)NCNS2(=O)=O`, which “normalized GFP fluorescence” value is on record?
Answer: 0.22

Question: `Nc1nc2ccc(OC(F)(F)F)cc2s1` was tested. Which “normalized GFP fluorescence” value did it give?
Answer: 0.622

Question: For `CC(C)[C@H](N)C(=O)OCCOCn1cnc2c(=O)nc(N)[nH]c21` [Valaciclovir HCl], which “normalized GFP fluorescence” value is on record?
Answer: 0.302
